Assay results published in PubChem BioAssay AID1445 (SRMLSC, 2008).
Among all 220,000 compounds or so, about 910 (0.41%) were called active.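 The calls were made as follows: active = primary inhibition above the hit cutoff, then over 50% inhibition at one or more dose response concentrations (cut at about 23% in these data, passing the limit was not always enough); inconclusive = conflicting primary data, or primary hits not chosen for dose response; inactive = low primary inhibition, or under 50% at every dose.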 Only a selection was taken, and actives are over-represented in it overall. Entries with a potency or affinity are not part of this list.

target: Aminopeptidase N (Plasmodium falciparum (isolate 3D7)) (UniProt O96935); assay: P. falciparum M1AAP inhibitors, biochemical, fluorogenic H-Leu-NHMec substrate, 1536-well (AID 1445); details: recombinant M1AAP, H-Leu-NHMec fluorogenic kinetic assay; at 30 µM, active compounds read high unless noted;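 also: plate controls were DMSO full reaction for no effect and no enzyme background for full effect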
Sequence (O96935 whole entry, looked up): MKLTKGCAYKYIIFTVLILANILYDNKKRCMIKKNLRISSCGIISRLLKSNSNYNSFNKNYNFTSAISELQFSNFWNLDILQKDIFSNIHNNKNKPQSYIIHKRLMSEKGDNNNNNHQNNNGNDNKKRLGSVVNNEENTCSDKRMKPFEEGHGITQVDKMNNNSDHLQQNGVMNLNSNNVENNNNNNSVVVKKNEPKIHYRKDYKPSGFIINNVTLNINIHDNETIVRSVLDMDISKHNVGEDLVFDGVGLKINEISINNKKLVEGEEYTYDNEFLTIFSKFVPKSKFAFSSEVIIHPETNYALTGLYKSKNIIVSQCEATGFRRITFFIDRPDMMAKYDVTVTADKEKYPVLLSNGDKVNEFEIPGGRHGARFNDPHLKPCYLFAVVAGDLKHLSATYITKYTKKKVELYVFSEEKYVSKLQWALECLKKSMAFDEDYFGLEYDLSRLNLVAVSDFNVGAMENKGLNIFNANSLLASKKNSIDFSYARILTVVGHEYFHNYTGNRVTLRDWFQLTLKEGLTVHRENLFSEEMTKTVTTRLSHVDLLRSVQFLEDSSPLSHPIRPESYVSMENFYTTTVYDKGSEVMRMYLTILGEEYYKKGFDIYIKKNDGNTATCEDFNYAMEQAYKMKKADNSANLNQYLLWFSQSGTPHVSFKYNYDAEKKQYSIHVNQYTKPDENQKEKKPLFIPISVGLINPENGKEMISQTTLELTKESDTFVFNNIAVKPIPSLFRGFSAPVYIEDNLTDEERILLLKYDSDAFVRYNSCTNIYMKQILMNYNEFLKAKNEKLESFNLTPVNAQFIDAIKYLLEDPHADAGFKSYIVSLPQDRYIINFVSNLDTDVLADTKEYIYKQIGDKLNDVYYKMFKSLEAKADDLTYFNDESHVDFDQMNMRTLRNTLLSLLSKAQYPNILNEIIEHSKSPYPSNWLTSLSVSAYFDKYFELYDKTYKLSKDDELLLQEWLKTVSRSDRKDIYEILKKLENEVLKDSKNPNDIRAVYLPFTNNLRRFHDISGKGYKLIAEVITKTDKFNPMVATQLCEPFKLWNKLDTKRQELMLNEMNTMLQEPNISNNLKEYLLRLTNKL

SMILES | inhibition
Cc1nn(-c2ccccc2)c(C)c1/C=N/NC(=O)c1cc(C23CC4CC(CC(C4)C2)C3)[nH]n1 | 8.14% (inactive)
Cc1cc2nc3c(nc2cc1C)C(O)=C3O | 20.8% (inactive)
Cc1ccc(NC(=S)NC(=O)/C=C/c2ccco2)c(O)c1 | 10.8% (inactive)
O=C(CCCCl)OCc1cn(-c2ccc(Cl)cc2)nn1 | 8.74% (inactive)
CCOC(=O)C1=C(c2ccccc2)Nc2ncnn2C1c1ccc(OC)c(OC)c1OC (configuration not stated) | -1.38% (inactive)
O=C(NC1CCN(C(=S)NCc2ccco2)CC1)c1ccc(F)cc1 | 14.1% (inactive)
O=C(NCc1ccc2c(c1)OCO2)C1CC(=O)N(CCc2ccccc2)C1 (configuration not stated) | 0.19% (inactive)
Cc1ccc(CCNC(=O)c2cc(C)nn2-c2ccccc2)cc1 | 0.72% (inactive)
COc1ccc(C=O)cc1CSc1nnc(COc2cccc3cccnc23)o1 | 3.48% (inactive)
O=C(/C=C/c1ccc(-c2ccccc2)o1)c1ccccc1 | 4.34% (inactive)
O=S(=O)(NC1CCCC1)c1ccc(S(=O)(=O)N2CCCN(Cc3ccccc3)C2)cc1 | 0.63% (inactive)
O=C(NN1C(=O)C2C3C=CC(O3)C2C1=O)c1cccc(O)c1 (configuration not stated) | 6.69% (inactive)
COc1cc(/C=C/c2nc(-c3ccccc3O)n[nH]2)cc(OC)c1OC | 1.7% (inactive)
C=C1C(C(=O)Nc2cccc(OC)c2)C1C(=O)Nc1cccc(OC)c1 (configuration not stated) | 4.96% (inactive)
CCOc1ccc(C(=O)N(CN2CCCC2=O)c2ccccc2)cc1 | 2.27% (inactive)
CC(C)(C)NC(=O)COc1ccccc1C#N | -0.28% (inactive)
CC1=CN2C(=N)/C(=C/c3ccco3)C(=O)N=C2S1 | 11% (inactive)
COc1ccccc1/C=N/NC(=O)c1cccc(NC(=O)c2ccccc2Cl)c1 | 6.04% (inactive)
CCc1ccc(S(=O)(=O)Nc2ccc(-c3nc4cccnc4s3)cc2)s1 | 27.2% (active)
CCCOC(=O)CSc1nc(N)c(C#N)c(-c2ccco2)c1C#N | 8.7% (inactive)
CCCCn1c(NS(=O)(=O)c2ccc(C)cc2)c(S(=O)(=O)c2ccccc2)c2nc3ccccc3nc21 | 11.6% (inactive)

SMILES | inhibition
CC(=O)Nc1ccc(Nc2nc3ccccc3nc2NS(=O)(=O)c2ccccc2)cc1 | 14.8% (inactive)
COC(=O)CN1C(=O)C2(C(C#N)=C(N)Oc3c2c(C)nn3-c2ccccc2)c2ccccc21 (configuration not stated) | 4.95% (inactive)
O=C(c1cccnc1)N1CCN(c2ccccc2Cl)CC1 | -11.5% (inactive)
O=[N+]([O-])c1ccc(C[n+]2cc(-c3ccccc3)n3c2CCCCC3)cc1 | -1.78% (inactive)
CC(=O)Nc1c(S(=O)(=O)c2ccccc2)c2nc3ccccc3nc2n1Cc1ccccc1 | 22.9% (inactive)
Cc1cc(NS(=O)(=O)c2ccccc2)c([N+](=O)[O-])cc1C | 14% (inactive)
C=CCn1c(SCC(=O)C23CC4CC(CC(C4)C2)C3)nc(O)cc1=O | 5.12% (inactive)
COc1ccccc1NS(=O)(=O)c1cccc(N2CC(O)=C(c3ccccc3)C2=N)c1 | 9.55% (inactive)
O=Cc1c(OCc2ccccc2)ccc2ccccc12 | 16.3% (inactive)
CCOc1[nH]n(-c2ccccc2)c(=O)c1C=Nc1ccccc1 | 7.67% (inactive)
CCS(=O)(=O)C(C)(CCl)C(=O)Nc1ccc(C(=O)OC)cc1 (configuration not stated) | 3.92% (inactive)
Cc1cc(C)n(-c2ccc(C(=O)OCC(=O)Nc3ccc(S(=O)(=O)N4CCOCC4)cc3)cc2)n1 | -7.49% (inactive)
CC(=O)c1ccc(-c2ccc(/C=C(/Sc3n[nH]c(C)n3)C(=O)O)o2)cc1 | 5.19% (inactive)
Cc1ccc(-c2c(C#N)c(N)n3c(nc4ccccc43)c2C#N)cc1 | 25.5% (active)
O=C(CSc1nnc(-c2ccccc2)n1C1CCCCC1)Nc1ccc(S(=O)(=O)Nc2ccccn2)cc1 | 1.56% (inactive)
O=C1N[C@@H](Cc2ccccc2)C(=O)N1CCN1CCOCC1 | -7.62% (inactive)
CCc1ccc(NC(=O)CSc2nc3n[nH]c(C)c3c(=N)n2-c2cccc(OC)c2)cc1 | 3.02% (inactive)
CCOC(=O)C1=C(C)NC2=C(C(=O)CCC2)C1c1ccc(O)c(OCC)c1 (configuration not stated) | -7% (inactive)
COCc1c(C(=O)OC)nnn1-c1ccccc1 | -5.18% (inactive)
COc1ccc(CNC(=O)c2csc(Cc3ccccc3)n2)cc1 | 2.78% (inactive)
O=C(Nn1c(-c2ccccc2)nc2ccccc2c1=O)c1ccco1 | 15.6% (inactive)

SMILES | inhibition
Cc1ccccc1-n1c(SC/C(O)=C(\C#N)c2nc3ccccc3[nH]2)nnc1-c1ccncc1 | 13.8% (inactive)
CCCCOc1ccc(CC(=O)NCC(=O)O)cc1 | 3.76% (inactive)
CCOc1cc(/C=C2\SC(=S)N(Nc3ccccc3)C2=O)ccc1O | 14.7% (inactive)
Cc1coc2cc3oc(=O)c(Cc4ccccc4)c(C)c3cc12 | 16.1% (inactive)
CCCc1ccc(OCc2ccc(C(=O)O)o2)c(OC)c1 | 1.24% (inactive)
Cc1ccccc1NC(=O)c1ccc(S(=O)(=O)N(C)C)cc1 | 0.67% (inactive)
COc1ccc(S(=O)(=O)N2CCOCC2)cc1NC(=O)CO/N=C/c1ccccc1OC(F)F | 8.16% (inactive)
COc1c(C)cc(C(=O)C2CCCN(C(=O)c3cccc(F)c3)C2)cc1C (configuration not stated) | 0.9% (inactive)
CCOc1ccc(NC(=S)Nc2ccc(Br)cc2Cl)cc1 | 2.64% (inactive)
Cn1c(=O)c2c(nc(NCc3ccccc3)n2CC(=O)NCc2ccccc2)n(C)c1=O | -6.75% (inactive)
Cc1ccc(-c2noc(CN(C(=O)C(c3ccccc3)c3ccccc3)C(C)C)n2)cc1 | 5.44% (inactive)
COc1ccc(C(=O)c2c(C)oc3ccc(O)c(CN4CCOCC4)c23)cc1 | 1.06% (inactive)
Cc1ccc(N2C(=O)CCC2(C(N)=O)c2ccccc2)cc1 (configuration not stated) | -0.36% (inactive)
CC1C(c2ccccc2)N(C)C(c2ccccc2)CC1(O)c1ccccc1 (configuration not stated) | 16.7% (inactive)
Cn1cnnc1SC1CCCCC1NS(=O)(=O)c1ccccc1 (configuration not stated) | -1.9% (inactive)
COCCN(C(=O)CN1CCN(S(=O)(=O)c2ccc(F)cc2)CC1)c1c(N)n(Cc2ccccc2)c(=O)[nH]c1=O | 7.35% (inactive)
Cc1nn2c(=O)c(NC(=O)c3ccc(F)cc3)cnc2s1 | 6.66% (inactive)
O=Cc1ccc(-c2ccc(F)cc2)o1 | 12.4% (inactive)
O=C(NCc1cccs1)C1CCCN(S(=O)(=O)c2cccs2)C1 (configuration not stated) | 14.9% (inactive)
O=Cc1cn(CC(=O)N2CCc3ccccc32)c2ccccc12 | 2.93% (inactive)
